Screening results (PubChem)
An excerpt weighted towards active compounds, which were near 8.5% of everything screened.
Coupling enz = inhibits coupling enzyme system, counter-screen for aldolase hits. coupling enzyme system counterscreen, AmpLite Red fluorescence. activity change, negative = inhibition, % at 58.2 µM, hits read low. hit rate 0.67% among 290,000; in the data active means activity change below about -30%
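Activity here indicates interference with the coupling reaction, not aldolase inhibition. Compounds at 57.5 uM final met coupling enzymes for 10 min at RT; substrate and AmpLite Red detection followed, with a 525/598 nm fluorescence read after 20 min.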
ALDH1A1 block = blocks purified human ALDH1A1 activity. hit rate 7.3% among 220,000. Purified ALDH1A1, NADH fluorescence, propionaldehyde substrate. Potency, µM (titrated, usually from 75.3 µM), inactives show at the highest dose activity, negative = inhibition, usual class: inhibitors. AID 1030. P00352;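 further: potency means the concentration at half of the fitted maximal effect; plate controls were no enzyme wells and a reference inhibitor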
Target sequence (P00352 whole entry, looked up): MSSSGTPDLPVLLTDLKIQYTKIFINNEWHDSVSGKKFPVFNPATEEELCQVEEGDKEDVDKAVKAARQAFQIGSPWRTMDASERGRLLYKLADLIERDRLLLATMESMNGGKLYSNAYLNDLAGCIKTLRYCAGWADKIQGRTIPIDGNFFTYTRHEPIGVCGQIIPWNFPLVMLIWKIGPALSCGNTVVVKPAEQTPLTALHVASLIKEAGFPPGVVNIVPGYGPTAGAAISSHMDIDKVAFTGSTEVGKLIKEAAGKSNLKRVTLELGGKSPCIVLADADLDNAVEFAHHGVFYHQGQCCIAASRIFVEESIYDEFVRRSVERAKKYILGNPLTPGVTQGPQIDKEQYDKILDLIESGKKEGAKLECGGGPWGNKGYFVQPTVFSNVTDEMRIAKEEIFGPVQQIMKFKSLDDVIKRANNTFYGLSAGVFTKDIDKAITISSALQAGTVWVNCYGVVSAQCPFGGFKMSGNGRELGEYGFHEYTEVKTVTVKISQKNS
RGS12 GoLoco inh = inhibitors of human Gai1-RGS12 GoLoco interaction (red fluorophore); P63096; hit rate 0.44% among 230,000; Potency, µM (top dose mostly 61.6 µM), without a hit: at the highest dose activity, negative = inhibition, usual class: inhibitors; Gai1:RGS12 GoLoco peptide FP, rhodamine, 10 min; AID 880; active means well fitted inhibition curve with a large enough effect, not every such curve was filed as active; inactive means no such curve, though single readings can be large or run the other way; further: potency means the concentration at half of the fitted maximal effect; nearly all actives have a fitted effect of over 30% in size
NPSR antagonist = blocks cAMP signaling of the human neuropeptide S receptor; Q6W5P4; CHO-NPSR cells, cAMP TR-FRET, antagonist mode; Potency, µM (titrated, usually from 38.3 µM), inactives show top-dose activity change, negative = inhibition, usual class: inhibitors; hit rate 1% among 220,000; AID 1461; active means well fitted curve in the direction sought with a large enough effect; inconclusive means small, poorly fitted or top-dose-only effect, or another doubt; inactive means no such curve, though single readings can be large; an effect the other way counts as inactive or inconclusive; further: potency means the concentration at half of the fitted maximal effect; nearly all actives have a fitted effect of over 50% in size
JMJD2E inh = inhibitors of human JMJD2E histone demethylase; B2RXH2; JMJD2E catalytic domain, FDH-coupled NADH fluorescence (FDH is formaldehyde dehydrogenase); Potency, µM (titrated, usually from 57.1 µM), for inactives: at the top dose activity change, negative = inhibition, most hits filed as inhibitors; hit rate 1.6% among 230,000; AID 2147;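 further: potency means the concentration at half of the fitted maximal effect; 0% = wells with enzyme and -100% = buffer wells without enzyme; nearly all actives have a fitted effect of over 50% in size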
Sfp inh = blocks B. subtilis Sfp PPTase activity; hit rate 3.5% among 310,000; Biochemical Sfp PPTase activity, qHTS; Q9F4F7; Potency, µM, for inactives: largest response in the series, negative = inhibition, most hits filed as inhibitors; AID 1490; active means well fitted curve in the direction sought with a large enough effect; inconclusive means small, poorly fitted or top-dose-only effect, or another doubt; inactive means no such curve, though single readings can be large; an effect the other way counts as inactive or inconclusive;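 further: the enzyme is Sfp with the accession as filed and its product quenches rhodamine fluorescence; potency means the concentration at half of the fitted maximal effect; 0% = enzyme reaction without inhibitor and -100% = no enzyme wells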
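Fluorescence-quenching assay: 15 nM Sfp-PPTase preincubated 15 min at room temperature with compound, then 5 uM rhodamine-CoA and 12.5 uM BHQ-2-labelled YbbR peptide added. Fluorescence (ex 525/em 598 nm) read at start and after 30 min; difference gives rate.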
Numbers without * were called inactive; ? = inconclusive; . = no result given; [ ] = dose if it differs, or a comment. Unless noted, the call rests on the fitted dose curve; in most records, active means well fitted inhibition curve with a large enough effect (not every such curve was filed as active); inconclusive means small, poorly fitted or top-dose-only effect, or another doubt; inactive means no such curve, though single readings can be large or run the other way. Unless noted, on the % scale 0 is the no-effect control and ±100 the full control effect.

SMILES | Coupling enz | ALDH1A1 block | RGS12 GoLoco inh | NPSR antagonist | JMJD2E inh | Sfp inh
Cc1oc2cc(O)cc(O)c2c(=O)c1-c1ccc2c(c1)OCCCO2 | 1 | 16µM* | 4% | ? | ? | -16%
O=C(Nc1ccccc1N1CCCCC1)c1cccs1 | 0 | -7% | 10% | ? | -5% | -3%
Cc1ccc(SC(CC(=O)c2ccc(F)cc2)C(=O)O)cc1 (configuration not stated) | 6 | . | . | . | . | 50µM*
CC1CCN(C(=O)Cn2nnc(-c3ccc(C(C)C)cc3)n2)CC1 | -2 | . | . | . | . | 18%
O=C(NC(=S)Nc1cccc(NC(=O)c2ccccc2)c1)c1cccc([N+](=O)[O-])c1 | 0 | ? | 2% | -13% | -3% | 22%
CCC(CC)NCc1ccc2c(c1)c1ccccc1n2CC | -6 | 20µM* | -3% | 33% | 1% | 50µM*
O=C(CSc1ccc(-c2ccco2)nn1)N1CCCCCC1 | 1 | ? | 3% | 3% | ? | -58%
CC(NCc1ccc(S(N)(=O)=O)cc1)C(=O)N1c2ccccc2CC1C (configuration not stated) | 1 | . | -11% | 20% | ? | -3%
Clc1ccc(C2=NNC(=NCc3ccccc3)SC2)cc1 | 1 | 10µM* | -2% | -25% | 6% | ?
O=C(NCc1ccccc1)c1ccc(CS(=O)(=O)Cc2ccccc2F)o1 | 0 | 13µM* | 18% | 5% | 0% | -5%
CCc1cc(=O)oc2cc(OCC(=O)O)c(Cl)cc12 | 11 | ? | 9% | -4%[46.1 µM] | ? | 23%
O=C(NNc1ccccc1[N+](=O)[O-])NC1CCCCC1 | -11 | 25µM* | -14% | -5% | -25% | -14%
O=C(COC(=O)c1cnc(Cl)c(Cl)c1)NCc1cccs1 | 1 | 20µM* | -2% | 4% | 0% | 19%
N#Cc1ccc(CSc2nnc(NC(=O)c3ccc4ncsc4c3)s2)cc1 | 9 | ? | 90% | ? | ? | 45µM*
Cc1[nH]c(=O)[nH]c(=O)c1/C=N/NC(=O)[C@H](C)N | 1 | . | 8% | -13% | ? | 50µM*
CCOC(=O)c1c(NC(=O)COc2ccc3ccc(=O)oc3c2)sc(C(=O)N(C)C)c1C | . | . | . | . | . | -18%
CC(C)(C)OC(=O)N1CCC(CC2CC(c3cccc(Br)c3)=NO2)(C(=O)O)CC1 (configuration not stated) | 4 | . | . | . | . | 13%
CCN(Cc1ccccc1)C(=O)C(=O)c1cn(CC(=O)N2CCCC2)c2ccccc12 | . | . | . | . | . | 5%
Cc1cc(OCC(=O)N2CCN(c3ccccn3)CC2)c(C)cc1Br | . | . | . | . | . | 5%
NC(=O)c1ccc(NC(=O)CSc2nnc(-c3cccnc3)n2Cc2ccco2)cc1 | 0 | . | . | . | . | 5%
O=[N+]([O-])c1cccc(/C=N/n2cnnc2)c1 | 0 | . | 7% | -15% | 3% | 4%
N=C1C=CC=C2C1=NC1(CCCCC1)N2O | -48* | ? | -6% | ? | ? | 8.9µM*
Cc1ccc(C)n1-c1nc(=S)[nH][nH]1 | -29 | 25µM* | -4% | -5%[46.1 µM] | ? | 14µM*
CCN1CCN(C(CNS(=O)(=O)c2ccccc2)c2ccccc2)CC1 (configuration not stated) | -1 | . | . | . | . | 16%
CCOC(=O)c1c(-c2ccsc2)csc1N | -34* | -9% | 5% | -8%[46.1 µM] | -12% | 56µM*
COCCCn1nnnc1SCC(=O)Nc1ccc2c(c1)OCCO2 | -4 | 13µM* | -8% | -3% | 4% | 2%
CCOC(=O)c1cnc(SCc2cccc(C)c2)nc1N | -2 | 25µM* | -9% | -19%[46.1 µM] | -1% | ?
